Experimental data as given in PubChem BioAssay (EPA / NIEHS).
Several values for one entry are separate records, joined by “and”; a condition that tells them apart may be missing. Identical values can stand only once. Results filed as inconclusive are left out. Where a structure was tested more than once in an assay, its records may differ in their call. Activity calls are given as the source filed them. How the source made its calls: active means hit-call score of the fitted dose curve at least 0.9, where 1 is the maximum; inconclusive means response in the unintended direction; inactive means score below 0.9.

These compounds were tested on Cytochrome P450 2B6 (Homo sapiens) (UniProt P20813) (assay: CLD_CYP2B6_24hr: CellzDirect (CLD) Gene Expression Assay for xenobiotic metabolism (CYP2B6) at 24 hours (AID 2283686)).
Procedure: CLD_24hr is a cell-based, multiplexed-readout assay that uses hepatocyte, a human liver primary cell, with measurements taken at 24 hours after chemical dosing in a 96-well plate.CLD_CYP2B6_24hr is one of 16 assay component(s) measured or calculated from the CLD_24hr assay. It is designed to make measurements of mRNA induction, a form of inducible reporter, as detected with chemiluminescence signals by Quantitative Nuclease Protection Assay (qNPA) technology.Data from the assay component CLD_CYP2B6_24hr was analyzed at the endpoint, CLD_CYP2B6_24hr, in the positive analysis fitting direction relative to DMSO as the negative control and baseline of activity. Using a type of inducible reporter, gain-of-signal activity can be used to understand changes in the reporter gene as they relate to the gene CYP2B6. Furthermore, this assay endpoint can be referred to as a primary readout. To generalize the intended target to other relatable targets, this assay endpoint is annotated to the cyp intended target family, where subfamily is xenobiotic metabolism.
Human hepatocyte cultures were treated daily for two consecutive days with fresh dosing solutions containing appropriate concentrations of the 320 ToxCast chemicals (chemical identities were blinded to CellzDirect and other ToxCast collaborators), vehicle control (0.2% DMSO), and positive control inducers as summarized in Table 1. Due to the large number of treatment groups and chemicals examined, the ToxCast chemicals were divided into two groups (spanning two independent cultures of hepatocytes from separate donor preparations (Hu778: ToxCast plates 1 and 2; Hu776: ToxCast plates 3 and 4). Each preparation of human hepatocyte cultures was treated with respective vehicle control, medium only control, set of six positive controls/reference chemicals for the five hepatic receptor pathways, and a subset of eight of the ToxCast chemicals (indoxacarb, pyrithiobac-sodium, norflurazon, cyhalofop-butyl, methomyl, thiram, acetochlor, and propiconazole). These replicate data, coupled with internal replicates designed within the blinded ToxCast chemical library, provided additional data to evaluate interindividual differences between hepatocyte preparations and their potential impact on chemical profiles.Cell morphology and integrity were evaluated using phase-contrast microscopy as an indicator of hepatocyte cell health (Tyson & Green, 1987). Cultures for each treatment group (i.e., media, vehicle [0.2% DMSO], positive control inducers [multiple concentrations], and the ToxCast chemicals [multiple concentrations]) were observed and cell morphology was assessed relative to vehicle control cultures at each harvest time point (0, 6, 24, or 48 h). […] Images were evaluated at the conclusion of the study to assess changes in cell integrity and account for the effects of chemical exposure on uncharacteristic changes in concentration-dependent gene expression profiles. The results from these determinations of apparent cytotoxicity were annotated (yes/no) alongside the corresponding qNPA data for reference.At the conclusion of each treatment period, hepatocyte cultures (96-well) were washed with 1 volume of HBSS, lysed by addition of 25 ul ArrayPlate lysis buffer (HTG, Tucson, AZ), and 70 ul/well of Denaturation Oil, denatured by incubation at 95C for 10 min, and frozen at approximately -70C until analysis by nuclease protection assay (qNPA) (Roberts et al., 2007). For qNPA analysis, cell lysates were thawed at 50C for approximately 30 min, qNPA probes were added, and samples were incubated at 95C for 10 min to begin the detection process by denaturing the target RNA, dissociating the duplexes and secondary structure hybridization. At the conclusion of the hybridization period, S1 nuclease reagent was added to each sample to digest all nonprotected nucleotides at 50C for 60-90 min. […]

Compound	AC50	outcome
COc1nc(C)nc(NC(=O)NS(=O)(=O)c2ccccc2CCC(F)(F)F)n1	3.4 µM (active) and 5.71 µM (active) and 908 nM (active)	–
C#CCOS(=O)OC1CCCCC1Oc1ccc(C(C)(C)C)cc1 (stereo not given)	3.2 µM (active)	–
CC1=C(C(=O)Nc2ccccc2)SCCO1	6 µM (active)	–
COc1ccc(C(c2ccc(OC)cc2)C(Cl)(Cl)Cl)cc1	7.11 µM (active)	–
C=CCC1=C(C)[C@@H](OC(=O)[C@@H]2[C@@H](C=C(C)C)C2(C)C)CC1=O	20 µM (active)	–
CNC(=O)ON=CC(C)(C)SC	–	inactive
CCCC1COC(Cn2cncn2)(c2ccc(Cl)cc2Cl)O1 (stereo not given)	0.668 µM (active)	–
O=C(O)COc1nc(Cl)c(Cl)cc1Cl	–	inactive
CCCCNC(=O)OCC#CI	–	inactive
CCOC(=O)CC(SP(=S)(OC)OC)C(=O)OCC (stereo not given)	–	inactive
N#Cc1nn(-c2c(Cl)cc(C(F)(F)F)cc2Cl)c(N)c1S(=O)C(F)(F)F (stereo not given)	1.9 µM (active)	–
C=CCC1=C(C)C(OC(=O)C2C(C=C(C)C)C2(C)C)CC1=O (stereo not given)	–	inactive
CCNc1nc(Cl)nc(NC(C)C)n1	3.92 µM (active)	–
COC(=O)c1ccccc1C(=O)OC	–	inactive
COC(=O)C(C)Oc1ccc(Oc2ccc(Cl)cc2Cl)cc1 (stereo not given)	20 µM (active) and 34.6 µM (active)	inactive
CC(C)C1(C)N=C(c2nc3ccccc3cc2C(=O)O)NC1=O (stereo not given)	–	inactive
Fc1ccc(Oc2ccnc3cc(Cl)cc(Cl)c23)cc1	–	inactive
Cc1c(F)c(F)c(COC(=O)C2C(/C=C(\Cl)C(F)(F)F)C2(C)C)c(F)c1F (stereo not given)	20 µM (active)	–
Cc1cc(Cl)ccc1OCC(=O)O	–	inactive

Compound	AC50	outcome
CCc1nn(C)c(C(=O)NCc2ccc(C(C)(C)C)cc2)c1Cl	–	inactive
COc1cnc(OC)n2nc(NS(=O)(=O)c3c(OCC(F)F)cccc3C(F)(F)F)nc12	–	inactive
O=C(O)c1nc(Cl)ccc1Cl	–	inactive
CCOC(=O)C(Cl)Cc1cc(-n2nc(C)n(C(F)F)c2=O)c(F)cc1Cl (stereo not given)	6.33 µM (active)	–
OC(c1ccc(Cl)cc1)(c1cncnc1)c1ccccc1Cl (stereo not given)	1.24 µM (active)	–
CCNc1nc(Cl)nc(NCC)n1	9.74 µM (active)	–
CCCCOC(=O)c1ccccc1C(=O)OCCCC	5.33 µM (active)	inactive
COc1nc(NC(C)C)nc(NC(C)C)n1	–	inactive
COP(=S)(OC)Oc1nc(Cl)c(Cl)cc1Cl	5.02 µM (active)	–
COC(=O)N(OC)c1ccccc1COc1ccn(-c2ccc(Cl)cc2)n1	–	inactive
CCON=C(CC)C1=C(O)CC(c2c(C)cc(C)cc2C)CC1=O (stereo not given)	–	inactive
CC1COC(Cn2cncn2)(c2ccc(Oc3ccc(Cl)cc3)cc2Cl)O1 (stereo not given)	0.000442 µM (active)	–
CO/C=C(/C(=O)OC)c1ccccc1Oc1cc(Oc2ccccc2C#N)ncn1	7.02 µM (active)	–
O=C(Nc1ccccc1)Nc1ccnc(Cl)c1	8.15 µM (active)	–
CCOc1cc(Oc2ccc(C(F)(F)F)cc2Cl)ccc1[N+](=O)[O-]	–	inactive
CC(C)Oc1cc(-n2nc(C(C)(C)C)oc2=O)c(Cl)cc1Cl	0.829 µM (active)	–
CCCCNC(=O)n1c(NC(=O)OC)nc2ccccc21	–	inactive
CON(C)C(=O)Nc1ccc(Cl)c(Cl)c1	0.735 µM (active)	–
CC(Oc1ccc(Cl)cc1Cl)C(=O)O (stereo not given)	–	inactive
